High-throughput results deposited in PubChem by Sanford-Burnham Center for Chemical Genomics.
CF NFkB block: inhibitors of PAF-induced NF-kB signaling, primary screen, cell-based, GFP fluorescence, uHTS. KKLEB NF-kB-GFP reporter, GFP fluorescence overnight. inhibition, % at 5 µM. 360,000 compounds, 0.86% hits. AID 588850, 2011;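 active = at least 50% inhibition at 5 µM, scaled per plate between neutral and stimulator controls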;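 note: PAF is a Pseudomonas aeruginosa culture filtrate used as stimulus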
HIF-2a block: HIF-2a reporter inhibitors, primary screen, luminescence, 786-0 RCC cells | 360,000 compounds, 0.72% hits | 786-0 RCC cells HIF-2a reporter, luciferase luminescence, overnight | inhibition, % at 18.8 µM;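 active = inhibition of the luminescence signal of 40% or more relative to plate controls, in a single-dose primary screen at 18.75 µM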
TROY signal inh: inhibitors of TROY-driven NF-kB signaling, primary screen, Q293 LMP1-TROYcd cells, NF-kB luciferase, uHTS. 360,000 compounds, 0.98% hits. inhibition, % at 10 µM. Q293 LMP1-TROYcd NF-kB luciferase reporter, 4 h. AID 1347056, 2019;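 active = compounds whose plate-normalised and pattern-corrected inhibition of the luciferase reporter signal at the single screening dose is 50% or more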
KKLEB tox: cytotoxicity in KKLEB CF airway cells, primary screen, cytotoxicity control for CF NF-kB inhibitor project, cell-based, uHTS, fluorescence assay plates; KKLEB CF airway cells viability, ATPlite luminescence, overnight; active compounds read low; cells stimulated with P. aeruginosa culture filtrate; activity change (cytotoxicity), % at 5 µM; 360,000 compounds, 0.36% hits; AID 602141, 2011;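 active = corrected activity change at or below -50% at 5 µM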
Peg3 prom inh: Peg3 promoter-driven luciferase inhibitors, primary screen, cell-based, HeLa, luciferase luminescence. inhibition, % at 20 µM. HeLa PEG-Prom luciferase reporter, overnight. 360,000 compounds, 1.7% hits;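 active = inhibition of at least 50% at 20 µM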
TWEAK-Fn14 inh: inhibitors of TWEAK-Fn14 signaling, primary screen, luciferase reporter cells, uHTS | TWEAK-stimulated Fn14 reporter cells, luciferase luminescence, 8 h | inhibition, % at 10 µM | 360,000 compounds, 2% hits; in the data active = inhibition above about 50%
Numbers stand for hits; i = inactive. Sampled rows, rich in hits. Any-hit rate of the full collection: about 4%.

SMILES	CF NFkB block	HIF-2a block	TROY signal inh	KKLEB tox	Peg3 prom inh	TWEAK-Fn14 inh
COc1ccc(CN(C)C(=O)c2ccc(NS(=O)(=O)c3ccc(F)cc3)cc2)c(OC)c1	i	i	i	i	i	i
N#Cc1cnn2cc(-c3ncc(C(F)(F)F)cc3Cl)cnc12	i	i	i	i	i	i
CC1(C)CC(=O)C=C(Nc2ccc(C(=O)O)c(O)c2)C1	i	i	i	i	i	i
CN(C(=O)COC(=O)C12CC3CC(CC(Cl)(C3)C1)C2)C1(C#N)CCCCC1	i	i	i	i	i	i
CC(C)n1c(SCC(=O)Nc2nc3ccccc3s2)nc2c1c(=O)n(C)c(=O)n2C	i	i	i	i	i	i
COc1cccc(C(=O)C2CCCN(C(=O)c3ccccn3)C2)c1 (centres undefined)	i	i	i	i	i	i
CCOC(=O)N1CCN(C(=O)CCN2C(=O)/C(=C\c3ccccc3OC)SC2=S)CC1	i	i	i	i	i	i
N#CC1C=Cc2c(ccc3ccccc23)N1C(=O)c1ccccc1 (centres undefined)	i	i	i	i	i	54
OC(c1ccc(F)c(F)c1)c1ncc(-c2ccccc2F)[nH]1 (centres undefined)	i	i	i	i	i	i
COc1ccc(NC(=O)c2oc3ccccc3c2NC(=O)COc2ccccc2OC)c(OC)c1	54	i	i	-54	i	i
CCOC(=O)N=Nc1c2ccccc2c2nc3no[nH]c3nc12	94.7	i	66.3	-65.2	107.8	90.1
O=C(Nc1ccc2c(c1)OCO2)C(c1ccccc1)N1CCC2(CC1)OCCO2 (centres undefined)	i	i	i	i	i	i
Cc1ccc(C(C)C)c(OCc2ccc(C(=O)N/N=C/c3ccc(O)c(O)c3)cc2)c1	i	71.5	i	i	i	62.0
CCNc1nc(NC(C)C)nc(N(C#N)C(C)C(=O)N(C)C)n1 (centres undefined)	i	i	i	i	i	i
CCn1cc(CN2CCC(n3nccc3NC(=O)c3cccc(F)c3)CC2)c(C)n1	i	i	i	i	i	i
CCCCNS(=O)(=O)c1ccc(NC(=O)C(Sc2ccccc2)c2ccccc2)cc1 (centres undefined)	i	i	i	i	59	63
O=[N+]([O-])c1cccc(-c2nnc(SCc3cccnc3)o2)c1	i	i	i	i	i	i
Cc1ccc(NS(=O)(=O)c2cc(NC(=O)C(C)Oc3ccccc3)ccc2C)c(C)c1 (centres undefined)	i	i	i	i	i	i
COc1cc(/C=N/NC(=O)CCn2cnc(-c3ccccc3)c2-c2ccccc2)ccc1O	i	i	i	i	53.1	i
Cc1ccc2nc(-c3ccccn3)[nH]c2c1	i	i	i	i	i	80
O=C(CNS(=O)(=O)c1ccc(Br)cc1)N1CCOCC1	i	i	i	i	i	i
O=[N+]([O-])c1c(Nc2ccc(O)cc2)cc(Cl)c2nonc12	103	95	83	-76	103	67
CC(=O)c1cccc2c(O)c(C3=Nc4ccccc4C3=O)[nH]c12	i	i	54	i	i	i
CN(CCNC(=O)c1c[nH]c2c1ccc1ccccc12)CCNC(=O)c1c[nH]c2c1ccc1ccccc12	i	i	i	i	97.2	i
O=S(=O)(Nc1ccc(-c2ccc3nncn3n2)cc1)c1ccccc1F	i	i	i	i	50.5	i
SMILES	CF NFkB block	HIF-2a block	TROY signal inh	KKLEB tox	Peg3 prom inh	TWEAK-Fn14 inh
Oc1ccc(Nc2nc(-c3ccc4ccccc4c3)cs2)cc1	i	i	i	i	i	76
CCCc1cc(C(=O)Nc2sc3c(c2C#N)CCC3)no1	i	i	i	i	i	99.9
Cc1ccc(S(=O)(=O)N2CC(=O)Nc3ccccc32)c(C)c1NS(C)(=O)=O	i	i	i	i	i	i
O=C1CCC(=O)N1c1ccc(-c2nc3ccccc3s2)cc1	i	i	83	i	i	90
COCCC1CCCCN1C(=O)c1cc(COc2ccc(C)nc2)on1 (centres undefined)	68.7	i	i	-94.8	i	i
COc1ccc(OCC(=O)c2c[nH]c3ccccc23)cc1	i	i	i	i	i	i
COc1cccc2[nH]c3c(N4CCCCC4)ncnc3c12	i	i	i	i	i	i
O=C(NCc1ccccc1C(F)(F)F)c1cccc2c1C(=O)c1ccc(N3CCC(N4CCCCC4)CC3)cc1S2(=O)=O	i	i	i	i	106	i
Cc1n[nH]c(C)c1CCc1nc2c3ccccc3nc(SCC(=O)Nc3ccccc3F)n2n1	i	i	i	i	i	i
O=C(/C=C/c1ccc(Cl)c([N+](=O)[O-])c1)Nc1ccc(N2CCCC2)c(Cl)c1	i	i	i	i	i	i
O=C1C=C(N2CCOCC2)c2cccc3cccc1c23	i	i	i	i	i	i
Cc1ccccc1C(=O)Oc1cc(N)n(S(=O)(=O)c2ccccc2)n1	i	i	i	i	i	54.6
CCN(CC)S(=O)(=O)c1ccc(NC(=O)C2CC(=O)N(c3ccc4c(c3)OCCO4)C2)cc1 (centres undefined)	i	i	i	i	i	60
CC(CCc1ccccc1)NC(=O)COC(=O)CC1CC2CCC1C2 (centres undefined)	i	i	i	i	i	i
CCOC(=O)c1cccc(NC(=O)/C=C/c2ccc([N+](=O)[O-])cc2)c1	i	i	57	i	i	79
COc1cccc(C(=O)Nc2ccc(NC(=O)C3CCCCC3)nc2)c1	i	i	i	i	i	i
COc1cc(C(=O)NCCOc2cc(C)ccc2C(C)C)cc(OC)c1OC	i	i	i	i	i	61.8
O=C(NCCCc1ccccc1)C1CC(=O)N(c2ccc3c(c2)OCCO3)C1 (centres undefined)	i	i	i	i	i	71
CCc1ccc(C2(O)CC(C(F)(F)F)=NN2C(=O)Cc2ccc([N+](=O)[O-])cc2)cc1 (centres undefined)	i	i	i	i	i	i
COC(=O)c1sccc1N/N=C/c1ccc(OC)c(OC)c1OC	i	i	i	i	i	i
COc1ccc2c(C(=O)CCl)c[nH]c2c1	73	i	i	-52	i	53
COCCn1c(C)cc(C(=O)Cn2nc(C(=O)O)c3ccccc3c2=O)c1C	i	i	i	i	i	69
CC(C)CC(=O)NC(c1cccs1)c1ccc2cccnc2c1O (centres undefined)	i	i	i	i	i	i
COc1ccc(C2c3ccc4ccccc4c3Oc3ncn(CCN4CCOCC4)c(=N)c32)cc1 (centres undefined)	i	i	i	i	102	i
CCCCCCCNC(=O)C1(CC2CC(c3ccc(Cl)cc3)=NO2)CCNCC1 (centres undefined)	i	i	i	i	111.0	i
COC(=O)C1=C(C)N(Cc2ccccc2)C(=O)N[C@H]1c1ccccc1	i	i	i	i	i	i
CC/C(=C(\c1ccc(O)cc1)c1ccc(OCCN(C)C)cc1)c1ccccc1	i	i	i	i	57	i
